Structures are written as SMILES. The whole screen tested about 310,000 compounds, of which about 14,000 (4.5%) showed an effect of 50% or more. The effect is printed as a negative number. Many of the other results were omitted from the sample, so strong results are more common in it than they were.
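Also: peak tail current of the secondary pulse compared with the same well before compound.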

human ether-à-go-go-related gene (hERG) potassium channel, sequence (Q12809 whole entry, looked up): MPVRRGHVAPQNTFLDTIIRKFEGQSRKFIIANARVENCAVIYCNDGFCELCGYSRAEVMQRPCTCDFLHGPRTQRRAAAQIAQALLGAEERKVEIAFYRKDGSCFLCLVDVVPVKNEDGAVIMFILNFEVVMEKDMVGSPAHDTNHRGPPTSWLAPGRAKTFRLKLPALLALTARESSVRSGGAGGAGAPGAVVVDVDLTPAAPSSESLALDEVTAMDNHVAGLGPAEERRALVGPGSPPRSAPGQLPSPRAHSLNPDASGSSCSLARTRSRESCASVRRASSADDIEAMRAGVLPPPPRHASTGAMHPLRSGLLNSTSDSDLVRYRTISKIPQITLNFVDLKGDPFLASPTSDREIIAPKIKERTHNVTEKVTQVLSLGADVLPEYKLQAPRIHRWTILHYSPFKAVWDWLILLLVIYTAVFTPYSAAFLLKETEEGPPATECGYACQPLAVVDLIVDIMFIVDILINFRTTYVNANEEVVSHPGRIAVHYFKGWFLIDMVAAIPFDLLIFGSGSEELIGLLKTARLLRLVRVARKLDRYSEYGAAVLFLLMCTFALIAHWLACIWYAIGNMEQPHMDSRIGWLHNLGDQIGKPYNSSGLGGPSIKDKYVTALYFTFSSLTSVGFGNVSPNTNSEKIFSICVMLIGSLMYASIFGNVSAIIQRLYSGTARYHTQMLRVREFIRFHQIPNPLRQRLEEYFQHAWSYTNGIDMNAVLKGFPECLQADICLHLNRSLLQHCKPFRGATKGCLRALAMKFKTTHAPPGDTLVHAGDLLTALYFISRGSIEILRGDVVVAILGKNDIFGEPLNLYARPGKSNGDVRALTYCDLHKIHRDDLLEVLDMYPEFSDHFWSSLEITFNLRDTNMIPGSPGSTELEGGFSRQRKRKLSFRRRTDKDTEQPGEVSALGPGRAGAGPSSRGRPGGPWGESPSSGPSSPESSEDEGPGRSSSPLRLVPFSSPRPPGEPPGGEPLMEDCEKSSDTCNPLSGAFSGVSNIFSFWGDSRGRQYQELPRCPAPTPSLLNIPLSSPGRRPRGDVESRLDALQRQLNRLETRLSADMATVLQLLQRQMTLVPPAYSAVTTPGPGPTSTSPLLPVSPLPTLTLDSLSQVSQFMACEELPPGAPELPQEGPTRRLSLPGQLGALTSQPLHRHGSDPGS

This test addresses human ether-à-go-go-related gene (hERG) potassium channel (human, UniProt Q12809). Nature of the test: primary screen, population patch clamp on CHO cells stably expressing hERG; higher = less effect of the substance.
As for `COC(=O)CCCC(=O)NC1CCCN(C2Cc3ccccc3C2)C1` (stereo not drawn), the “hERG current change (%, negative = inhibition) at 10uM” value is reported as -10.6%.

Take `COc1ncccc1C(=O)N1CCCC(C(=O)c2cc(F)ccc2F)C1` (stereo not drawn): the “hERG current change (%, negative = inhibition) at 10uM” value came out at -9.02%.

As to `COC(=O)c1cnn(-c2ccc(Cl)cc2)c1/C=N/NC(N)=S`, the “hERG current change (%, negative = inhibition) at 10uM” value is 7.44%.

In the case of `CCOC(=O)C1(CC2CCCCO2)CCN(Cc2nc(-c3cccs3)oc2C)CC1` (stereo not drawn), the “hERG current change (%, negative = inhibition) at 10uM” value is recorded as -67.6%.

For `COC(=O)C1=C(C(=O)OC)[C@@H]2N(C)c3ccc(OC)cc3[C@@]23C[C@@H](C(=O)OC)N(C(=O)NCCBr)C3=N1`, the “hERG current change (%, negative = inhibition) at 10uM” value is listed as -32.9%.

As to `COc1ccc(/C(N)=N/O)cc1O`, the “hERG current change (%, negative = inhibition) at 10uM” value worked out at 5.51%.

With `CCOc1ccc2c(c1)nc(NCCCO)n2Cc1ccccc1`, the “hERG current change (%, negative = inhibition) at 10uM” value is given as -20.3%.

With `Cc1ccc(SC2=C(C(=O)O)CCCC2)cc1`, the “hERG current change (%, negative = inhibition) at 10uM” value amounted to 4.25%.

On to `COc1ccc(C[C@@H]2CN3C(=NC[C@@H]3C)N2C[C@H](C)NC(=O)CCC2CCCCC2)cc1`, for which the “hERG current change (%, negative = inhibition) at 10uM” value is given as -67.4%.

Regarding `COCCCNC(=O)CCc1nc2cccnc2n1Cc1ccccc1`, the “hERG current change (%, negative = inhibition) at 10uM” value was determined as -29.8%.

For the molecule `COc1ccc(C(=O)NC2CCN(CC(=O)NC3CCCCC3)CC2)cc1`, the “hERG current change (%, negative = inhibition) at 10uM” value was -17.3%.

In the case of `O=C1CCN(CCc2ccccc2)CCN1[C@H](CSc1ccccc1)Cc1ccccc1`, the “hERG current change (%, negative = inhibition) at 10uM” value was -77.1%.

For the molecule `COCCCNc1nc2ccccc2nc1NS(=O)(=O)c1ccc(C)cc1`, the “hERG current change (%, negative = inhibition) at 10uM” value was -8.35%.

In the case of `O=C(COc1ccccc1)N(Cc1ccco1)C1CCS(=O)(=O)C1` (stereo not drawn), the “hERG current change (%, negative = inhibition) at 10uM” value was determined as -11.5%.

As to `Cc1cc(C)nc(/N=C(\N)Nc2ccc(S(N)(=O)=O)cc2)n1`, the “hERG current change (%, negative = inhibition) at 10uM” value is given as 14.9%.

Consider `CCn1cc(C(=O)O)c(=O)c2cc(F)c(N3CCN(S(=O)(=O)c4ccc(NC(=O)OC)cc4)CC3)cc21`, for which the “hERG current change (%, negative = inhibition) at 10uM” value was 21.8%.

Consider `CCCC(C)NC(=O)Cc1ccccc1[N+](=O)[O-]` (stereo not drawn), for which the “hERG current change (%, negative = inhibition) at 10uM” value was 2.52%.

As to `CC(=O)c1ccc(OCCCC(=O)Nc2cc(S(=O)(=O)N(C)C)ccc2C)cc1`, the “hERG current change (%, negative = inhibition) at 10uM” value is recorded as 0.514%.

As to `Cc1ccc(NC(NC(=O)c2ccccc2[N+](=O)[O-])C(Cl)(Cl)Cl)cc1` (stereo not drawn), the “hERG current change (%, negative = inhibition) at 10uM” value is listed as -5.27%.

For the molecule `CNC(=S)NNC(=O)c1cccn(Cc2ccccc2)c1=O`, the “hERG current change (%, negative = inhibition) at 10uM” value came to 19%.

On to `Cc1ccc(NC(=O)c2cc(S(=O)(=O)N3CCOCC3)cn2C)cc1Cl`, for which the “hERG current change (%, negative = inhibition) at 10uM” value amounted to 11.2%.

Turning to `COc1ccc(-c2cc(C(=O)Nc3cc(C)on3)no2)cc1`, the “hERG current change (%, negative = inhibition) at 10uM” value was 19.9%.

Regarding `CCOc1ccc(Nc2c3c(nc4ncnn24)CC(C)CC3)cc1` (stereo not drawn), the “hERG current change (%, negative = inhibition) at 10uM” value is given as -53.9%.

On to `CCOC(=O)c1cccc(NC(=O)CSc2nnc(COc3ccccc3)n2CC)c1`, for which the “hERG current change (%, negative = inhibition) at 10uM” value is -51.3%.

`CCCCC[C@H]1CN(CCCC)C(=O)[C@@H]1CC(=O)NCc1ccc(OC)cc1`: the “hERG current change (%, negative = inhibition) at 10uM” value is listed as -71%.

Consider `COc1cc2c(cc1OC)CN(CC(=O)Nc1ccc(C#N)cc1)CC2`, for which the “hERG current change (%, negative = inhibition) at 10uM” value is given as -63.1%.

In the case of `CCOC(=O)c1[nH]c2ccc(OC)cc2c1NC(=O)CCN1CCCC(C)C1` (stereo not drawn), the “hERG current change (%, negative = inhibition) at 10uM” value turned out to be -36.9%.

As to `C=CCOc1ccc(CNCCc2ccc(S(N)(=O)=O)cc2)cc1.Cl`, the “hERG current change (%, negative = inhibition) at 10uM” value is given as -81.4%.

Regarding `CCOc1cc(CNCc2ccccn2)cc(Cl)c1OCC.Cl`, the “hERG current change (%, negative = inhibition) at 10uM” value is -0.796%.

Turning to `O=C(CCSCCc1ccccn1)Nc1nccs1`, the “hERG current change (%, negative = inhibition) at 10uM” value is reported as 30.1%.

Turning to `CC(C)/C=C/CN1CCC(Oc2ccc(C(=O)N3CCCC3)cc2)CC1`, the “hERG current change (%, negative = inhibition) at 10uM” value is -35.3%.

For the molecule `Cc1cc(Br)c(NC(=O)CN(C)CCOc2ccccc2)c(Br)c1`, the “hERG current change (%, negative = inhibition) at 10uM” value is given as -19.5%.

Turning to `O=C(COC(=O)c1ccc2ncsc2c1)NCc1cccc(Cl)c1`, the “hERG current change (%, negative = inhibition) at 10uM” value was -11.2%.

Turning to `CCCn1c(SCC(=O)/C(C#N)=C(\C)N)n[nH]c1=O`, the “hERG current change (%, negative = inhibition) at 10uM” value is reported as 7.25%.

Regarding `COc1ccccc1NC(=O)Cn1c(C)nc2c(sc(=S)n2Cc2ccco2)c1=O`, the “hERG current change (%, negative = inhibition) at 10uM” value is recorded as -32.6%.

On to `CCOc1ccc(NC2=C(Cl)C(=O)N(Cc3ccccc3)C2=O)cc1`, for which the “hERG current change (%, negative = inhibition) at 10uM” value is on record as -0.258%.

In the case of `CCNC(=O)c1sc2cc(C)ccc2c1Cl`, the “hERG current change (%, negative = inhibition) at 10uM” value is -3.25%.

As for `CC(NC(=O)COc1ccccc1Cl)c1ccccc1` (stereo not drawn), the “hERG current change (%, negative = inhibition) at 10uM” value is recorded as 7.82%.

For `CCn1c(SC(C)C(=O)N2CCOCC2)nc2sc(C)c(C)c2c1=O` (stereo not drawn), the “hERG current change (%, negative = inhibition) at 10uM” value was found to be 3.37%.

Take `CCOC(=O)c1cc(-c2ccc(F)cc2)n(CCC(=O)NC2CCN(Cc3ccccc3)CC2)c1C`: the “hERG current change (%, negative = inhibition) at 10uM” value is -64.2%.

`Cc1ccc(NS(=O)(=O)c2cc(C(=O)NCc3ccccn3)ccc2Cl)cc1C`: the “hERG current change (%, negative = inhibition) at 10uM” value is -47%.

For `Cn1nc(C(=O)Nc2ccccc2)c2c1-c1ccccc1S(=O)(=O)C2`, the “hERG current change (%, negative = inhibition) at 10uM” value is listed as -0.138%.

Consider `CC(NC(=O)Nc1ccc([N+](=O)[O-])cc1)C(c1cccs1)N1CCCC1` (stereo not drawn), for which the “hERG current change (%, negative = inhibition) at 10uM” value is listed as -60.1%.

In the case of `COc1ccc(C[C@H]2CN3C(=NC[C@@H]3Cc3ccc(O)cc3)N2C[C@H](C)NC(=O)CCC2CCCCC2)cc1`, the “hERG current change (%, negative = inhibition) at 10uM” value was -66.1%.

On to `O=C(Nc1ccccc1C(F)(F)F)N1CCN(c2ccc3nncn3n2)CC1`, for which the “hERG current change (%, negative = inhibition) at 10uM” value is on record as -1.32%.

The values are drawn from PMC4336329 (PLoS ONE, 2015).
